# Measurements as given in PubChem BioAssay.
# Results filed as inconclusive are left out. The source made the active and inactive calls.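 Rule for the calls, unless noted: active = normalized viability below 100% at a tested concentration; inactive = the rest.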
# Columns and labels:
# [1] = viability loss in pontine glioma line – cell-based, SU-DIPG-XVII, MIPE5.0, CellTiter-Glo, qHTS, dose response (AID 1347060; cut-off not given, nearly all actives have AC50 up to about 26 µM;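 note: cells exposed to compound for 48 hours before viability readout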); settings: CellTiter-Glo ATP luminescence
# [2] = viability loss in pontine glioma line – cell-based, SU-DIPG-XIII, MIPE4.0, CellTiter-Glo, qHTS, dose response (AID 1347061; cut-off not given, nearly all actives have AC50 up to about 37 µM;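 note: cells exposed to compound for 48 hours before readout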); settings: CellTiter-Glo ATP luminescence
# [3] = viability loss in pontine glioma line – cell-based, JHH-DIPG-1, MIPE4.0, CellTiter-Glo, qHTS, dose response (AID 1347062; cut-off not given, nearly all actives have AC50 up to about 27 µM;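 note: cells exposed to compound for two days before readout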); settings: JHH-DIPG-1 viability, CellTiter-Glo ATP luminescence
# [4] = viability loss in pontine glioma line – cell-based, SU-DIPG-IV, MIPE4.0, CellTiter-Glo, qHTS, dose response (AID 1347063; cut-off not given, nearly all actives have AC50 up to about 30 µM;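 note: compound exposure lasted 48 hours before the viability readout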); settings: CellTiter-Glo ATP luminescence
# [5] = viability loss in pontine glioma line – cell-based, SU-DIPG-XIII, MIPE5.0, CellTiter-Glo, qHTS, dose response (AID 1347064; cut-off not given, nearly all actives have AC50 up to about 23 µM;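 note: cells exposed to compound for 48 hours before the viability read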); settings: CellTiter-Glo ATP luminescence
# [6] = viability loss in pontine glioma line – cell-based, SU-DIPG-XXV, MIPE5.0, CellTiter-Glo, qHTS, dose response (AID 1347065; cut-off not given, nearly all actives have AC50 up to about 26 µM;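 note: cells exposed to compound for 48 hours before ATP readout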); settings: CellTiter-Glo ATP luminescence
# [7] = growth inhibition of DIPG cells – cell-based, MIPE4.0 library, CellTiter-Glo luminescence, qHTS (AID 1347066; cut-off not given, nearly all actives have AC50 up to about 30 µM;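 note: cells exposed to compound for 48 hours before readout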); settings: SU-DIPG-VI viability, CellTiter-Glo ATP luminescence
# [8] = JHH-DIPG-1 glioma cell viability, MIPE5.0 library, CellTiter-Glo luminescence, qHTS (AID 1347067; cut-off not given, nearly all actives have AC50 up to about 26 µM;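 note: cells exposed to compound for 48 hours before readout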); settings: JHH-DIPG-1 glioma viability, CellTiter-Glo ATP luminescence
# [9] = compounds altering HSF1 focus formation in cells – imaging, Selleck Cancer Library (AID 1347162; in the data active = plate-normalised HSF1 focus index below about 0.46); settings: human cells, HSF1 nuclear foci imaging, at 10 µM; SSMD: measured here: HSF1 foci SSMD mean; cell count: measured here: cell number; plate-normalised HSF1 focus index: stronger effect = lower value
# [10] = drug combination growth inhibition, ovarian cancer – cell-based, oncology-focused library, rucaparib conditional, profiling panel (AID 1508598); settings: patient-derived ovarian cancer cells, CellTiter-Glo viability, 144 h, stronger effect = lower value
# [11] = growth inhibition, single agent or in combination, cell-based, chromothripsis tumors, cisplatin or BGB combos (AID 1671449; in the data active = inhibition above about 80%;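 note: cells exposed for 96 hours; 0% = vehicle DMSO and 100% = killing by high DMSO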); settings: LFS_MB_P medulloblastoma cells
# [12] = growth inhibition, single agent and combos, cell-based, chromothripsis tumors, cisplatin or BGB combos (AID 1671450; in the data active = inhibition above about 80%;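 note: cells exposed to compound for four days; 0% = vehicle DMSO and 100% = cell killing by high DMSO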); settings: HDN33 neuroblastoma cells, stronger effect = higher value
# [13] = growth inhibition, single agents and combos, ICB984, cell-based, cisplatin or BGB combos, synergistic combos for chromothripsis tumors (AID 1671451; call rule not given here;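 note: cells exposed for 96 hours before readout; 0% = vehicle DMSO and 100% = killing by high DMSO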); settings: ICB984 medulloblastoma cells, drug combinations, stronger effect = higher value
# [14] = growth inhibition, single agents and combos, HTB85, cell-based, BGB or cisplatin IC20 combos, synergistic combos for chromothripsis tumors (AID 1671453; in the data active = inhibition above about 80%;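 note: cells exposed for 96 hours before readout; 0% = vehicle DMSO and 100% = high DMSO killing control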); settings: HTB85 osteosarcoma cells, drug combinations, stronger effect = higher value
# [15] = growth inhibition, MDA-MB-436, cell-based, BGB or cisplatin combos, synergistic combos for chromothripsis tumors (AID 1671458; call rule not given here;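 note: cells exposed for 96 hours; 0% = vehicle DMSO and 100% = killing by high DMSO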); settings: MDA-MB-436 breast carcinoma growth inhibition, drug combinations, stronger effect = higher value
# [16] = BT084 cell growth, single and combined drugs, ICGC_MB145, cisplatin and BGB IC40 combos (AID 1671461; in the data active = inhibition above about 80%;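 note: cells exposed to drugs for 96 hours; 0% = vehicle DMSO and 100% = high DMSO full killing control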); settings: BT084 medulloblastoma cells, drug combinations, stronger effect = higher value
# [17] = RCMB18 cell growth, single agent and combined, cisplatin and BGB IC40 combos (AID 1671462; in the data active = inhibition above about 80%;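 note: cells exposed to compound for four days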); settings: RCMB18 medulloblastoma cells, stronger effect = higher value
compound,measurement,setting,value
O=C(/C=C/c1cccc(S(=O)(=O)Nc2ccccc2)c1)NO,AC50,[1],2.09 µM (active)
same,AC50,[2],15.2 µM (active)
same,AC50,[3],7.62 µM (active)
same,AC50,[4],3.4 µM (active)
same,AC50,[5],0.661 µM (active)
same,AC50,[6],0.742 µM (active)
same,AC50,[7],3.82 µM (active)
same,AC50,[8],0.742 µM (active)
same,SSMD,[9],-3.23
same,cell count,[9],7740
same,plate-normalised HSF1 focus index,[9],0.885 (inactive)
same,viability,"[10]; at 0.000305 µM, OCI-C5x cells, with rucaparib 10 µM, 100% = cells with rucaparib alone",104% (inactive)
same,viability,"[10]; at 0.000305 µM, OCI-C5x cells, without rucaparib",114% (inactive)
same,viability,"[10]; at 0.000305 µM, OCI-P5x cells, with rucaparib 20 µM, 100% = cells with rucaparib alone",106% (inactive)
same,viability,"[10]; at 0.000305 µM, OCI-P5x cells, without rucaparib",94% (active)
same,viability,"[10]; at 0.00122 µM, OCI-C5x cells, with rucaparib 10 µM, 100% = cells with rucaparib alone",98.8% (active)
same,viability,"[10]; at 0.00122 µM, OCI-C5x cells, without rucaparib",117% (inactive)
same,viability,"[10]; at 0.00122 µM, OCI-P5x cells, with rucaparib 20 µM, 100% = cells with rucaparib alone",113% (inactive)
same,viability,"[10]; at 0.00122 µM, OCI-P5x cells, without rucaparib",100% (inactive)
same,viability,"[10]; at 0.00488 µM, OCI-C5x cells, with rucaparib 10 µM, 100% = cells with rucaparib alone",114% (inactive)
same,viability,"[10]; at 0.00488 µM, OCI-C5x cells, without rucaparib",117% (inactive)
same,viability,"[10]; at 0.00488 µM, OCI-P5x cells, with rucaparib 20 µM, 100% = cells with rucaparib alone",101% (inactive)
same,viability,"[10]; at 0.00488 µM, OCI-P5x cells, without rucaparib",95% (active)
same,viability,"[10]; at 0.0195 µM, OCI-C5x cells, with rucaparib 10 µM, 100% = cells with rucaparib alone",104% (inactive)
same,viability,"[10]; at 0.0195 µM, OCI-C5x cells, without rucaparib",119% (inactive)
same,viability,"[10]; at 0.0195 µM, OCI-P5x cells, with rucaparib 20 µM, 100% = cells with rucaparib alone",90.8% (active)
same,viability,"[10]; at 0.0195 µM, OCI-P5x cells, without rucaparib",88.4% (active)
same,viability,"[10]; at 0.0781 µM, OCI-C5x cells, with rucaparib 10 µM, 100% = cells with rucaparib alone",97.6% (active)
same,viability,"[10]; at 0.0781 µM, OCI-C5x cells, without rucaparib",112% (inactive)
same,viability,"[10]; at 0.0781 µM, OCI-P5x cells, with rucaparib 20 µM, 100% = cells with rucaparib alone",77.4% (active)
same,viability,"[10]; at 0.0781 µM, OCI-P5x cells, without rucaparib",75.3% (active)
same,viability,"[10]; at 0.313 µM, OCI-C5x cells, with rucaparib 10 µM, 100% = cells with rucaparib alone",77% (active)
same,viability,"[10]; at 0.313 µM, OCI-C5x cells, without rucaparib",75.9% (active)
same,viability,"[10]; at 0.313 µM, OCI-P5x cells, with rucaparib 20 µM, 100% = cells with rucaparib alone",43.7% (active)
same,viability,"[10]; at 0.313 µM, OCI-P5x cells, without rucaparib",63.5% (active)
same,viability,"[10]; at 1.25 µM, OCI-C5x cells, with rucaparib 10 µM, 100% = cells with rucaparib alone",12.7% (active)
same,viability,"[10]; at 1.25 µM, OCI-C5x cells, without rucaparib",12.1% (active)
same,viability,"[10]; at 1.25 µM, OCI-P5x cells, with rucaparib 20 µM, 100% = cells with rucaparib alone",17.8% (active)
same,viability,"[10]; at 1.25 µM, OCI-P5x cells, without rucaparib",35.8% (active)
same,viability,"[10]; at 5 µM, OCI-C5x cells, with rucaparib 10 µM, 100% = cells with rucaparib alone",5.06% (active)
same,viability,"[10]; at 5 µM, OCI-C5x cells, without rucaparib",5.35% (active)
same,viability,"[10]; at 5 µM, OCI-P5x cells, with rucaparib 20 µM, 100% = cells with rucaparib alone",2.89% (active)
same,viability,"[10]; at 5 µM, OCI-P5x cells, without rucaparib",3.18% (active)
same,inhibition,"[11]; at 0.5 µM, stronger effect = higher value",40.5% (inactive)
same,inhibition,"[11]; measured here: combination with BGB IC20, at 0.005 µM",-0.936%
same,inhibition,"[11]; measured here: combination with BGB IC40, at 0.005 µM",-11.3%
same,inhibition,"[11]; measured here: combination with BGB IC40, at 0.05 µM",-18.3%
same,inhibition,"[11]; measured here: combination with cisplatin, at 0.5 µM, stronger effect = higher value",101%
same,inhibition,"[11]; measured here: combination with cisplatin, at 5 µM, stronger effect = higher value",112%
same,inhibition,"[12]; BGB combo, at 5 µM",99.6%
same,inhibition,[12]; at 0.5 µM,28.3% (inactive)
same,inhibition,"[12]; cisplatin combo, at 5 µM",99.8%
same,inhibition,"[12]; measured here: with BGB IC20 combination, at 0.5 µM",17.9%
same,inhibition,"[12]; measured here: with cisplatin IC20 combination, at 0.5 µM",21.7%
same,inhibition,"[12]; single agent, at 5 µM",99.8%
same,inhibition,"[13]; BGB IC20 combo, at 0.005 µM",18.9%
same,inhibition,"[13]; BGB IC40 combo, at 0.005 µM",36.1%
same,inhibition,"[13]; BGB IC40 combo, at 0.05 µM",94.9%
same,inhibition,[13]; at 0.5 µM,-22.2% (inactive)
same,inhibition,"[13]; cisplatin combo, at 0.05 µM",94.8%
same,inhibition,"[13]; cisplatin combo, at 0.5 µM",-34.3%
same,inhibition,"[13]; cisplatin combo, at 5 µM",-34.9%
same,inhibition,"[13]; measured here: 5 uM single agent, at 5 µM",-35.3%
same,inhibition,[14]; at 0.5 µM,34.5% (inactive)
same,inhibition,"[14]; measured here: with BGB IC20, at 0.5 µM",8.9%
same,inhibition,"[14]; measured here: with BGB IC20, at 5 µM",99.2%
same,inhibition,"[14]; measured here: with cisplatin IC20, at 0.5 µM",49.8%
same,inhibition,"[14]; measured here: with cisplatin IC20, at 5 µM",99.8%
same,inhibition,"[14]; single agent, at 5 µM",99.7%
same,inhibition,[15]; at 0.5 µM,33.7% (inactive)
same,inhibition,"[15]; measured here: BGB combination, at 0.5 µM",25.2%
same,inhibition,"[15]; measured here: BGB combination, at 5 µM",62%
same,inhibition,"[15]; measured here: cisplatin combination, at 0.5 µM",26.3%
same,inhibition,"[15]; measured here: cisplatin combination, at 5 µM",66.1%
same,inhibition,[16]; at 0.5 µM,38.7% (inactive)
same,inhibition,"[16]; cisplatin combination, at 0.5 µM",58.9%
same,inhibition,"[16]; cisplatin combination, at 5 µM",102%
same,inhibition,"[16]; measured here: BGB IC40 combination 0.05 uM, at 0.05 µM",14.1%
same,inhibition,"[16]; single agent, at 5 µM",108%
same,inhibition,[17]; at 0.5 µM,32.4% (inactive)
same,inhibition,"[17]; cisplatin combo, at 5 µM",91.3%
same,inhibition,"[17]; measured here: BGB IC40 combination, at 0.05 µM",-15.7%
same,inhibition,"[17]; measured here: combination with cisplatin, at 0.5 µM",51.1%
same,inhibition,"[17]; single agent, at 5 µM",92.7%
